According to PubChem BioAssay (NCI):
This is part of a sample that, as a whole, favours compounds with a hit. Of some 79,000 tested, about 15% had one in any assay. Active and inactive are the calls of the source. Rule as the data show it: active = growth inhibition above about 70%; inactive = the rest.

Columns and labels:
[1] = NCI Yeast Anticancer Drug Screen. Data for the rad52 strain (AID 147);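 also: 0% = growth of vehicle-treated control cultures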; conditions: S. cerevisiae rad52 mutant growth inhibition, active compounds read high
Outline: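 Screen used a yeast mutant impaired in DNA repair. After compound exposure, growth was measured. Values reflect inhibition compared with vehicle-treated cells.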

[2] = NCI Yeast Anticancer Drug Screen. Data for the wt1 strain (AID 149);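 also: 0% = growth of vehicle-treated wt1 cultures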; conditions: S. cerevisiae wt1 strain (SPY 50644) growth inhibition, active compounds read high
Outline: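 The wt1 strain was treated with compounds, and growth was compared with vehicle-treated cultures to give inhibition.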

[3] = NCI Yeast Anticancer Drug Screen. Data for the rad50EPP+ strain (AID 151);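 also: 0% = growth of vehicle-treated control cultures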; conditions: S. cerevisiae rad50 mutant strain, active compounds read high
Outline: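 Exposing the rad50EPP+ strain to each compound, growth was compared with vehicle-only cultures to give inhibition.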

[4] = NCI Yeast Anticancer Drug Screen. Data for the mgt1 strain (AID 153); conditions: S. cerevisiae mgt1 mutant growth inhibition, active compounds read high
Outline: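 Genetically defined yeast (mgt1) treated with compound; inhibition of growth expressed against vehicle-treated controls.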

[5] = NCI Yeast Anticancer Drug Screen. Data for the rad50 strain (AID 155);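 also: 0% = growth of vehicle-only cultures of the same strain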; conditions: S. cerevisiae rad50 strain growth inhibition, active compounds read high
Outline: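 Cells are treated with compound, grown, and their growth is then scored against vehicle-only cultures of the same repair-deficient yeast strain.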

[6] = NCI Yeast Anticancer Drug Screen. Data for the mec2-1 strain (AID 157); conditions: S. cerevisiae mec2-1 strain, active compounds read high
Outline: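 Readout is yeast growth inhibition, normalised to vehicle-treated controls, in the mec2-1 strain exposed to compound.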

[7] = NCI Yeast Anticancer Drug Screen. Data for the rad14 strain (AID 159);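 also: 0% = growth of vehicle-treated control cultures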; conditions: S. cerevisiae rad14 strain growth inhibition, active compounds read high
Outline: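 Readout: yeast growth inhibition, referenced to vehicle-only cultures. Strain bears a defined alteration in DNA damage repair.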

[8] = NCI Yeast Anticancer Drug Screen. Data for the sgs1 mgt1 strain (AID 161);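 also: 0% = growth of cultures given vehicle only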; conditions: S. cerevisiae sgs1 mgt1 strain, active compounds read high
Outline: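 This yeast growth screen uses a strain with defined DNA-repair lesions; compound-treated growth is compared with vehicle-treated growth.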

[9] = NCI Yeast Anticancer Drug Screen. Data for the CLN2oe strain (AID 163);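 also: 0% = growth of vehicle-only control cultures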; conditions: S. cerevisiae CLN2oe strain, active compounds read high
Outline: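 Values reflect how much compound exposure reduced yeast growth, referenced to vehicle-exposed cells. Assay organism is a strain with a defined genetic change affecting cell-cycle control.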

[10] = NCI Yeast Anticancer Drug Screen. Data for the cln2 rad14 strain (AID 165);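 also: 0% = growth equal to vehicle treated cultures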; conditions: S. cerevisiae cln2 rad14 strain, active compounds read high
Outline: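 Relative to vehicle controls, growth inhibition of compound-treated cln2 rad14 yeast was recorded.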

[11] = NCI Yeast Anticancer Drug Screen. Data for the bub3 strain (AID 167); conditions: S. cerevisiae bub3 mutant strain, active compounds read high
Outline: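 Part of a panel of yeast mutants defective in DNA damage repair or cell cycle regulation. Each strain is grown with compound, and inhibition is calculated relative to solvent-treated cultures.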

[12] = NCI Yeast Anticancer Drug Screen. Data for the wt2 strain (AID 169);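 also: 0% = growth of vehicle-treated yeast cultures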; conditions: S. cerevisiae wt2 strain growth inhibition, active compounds read high
Outline: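 Values express reduction in yeast growth under compound treatment, referenced to vehicle-treated cells.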

[13] = NCI Yeast Anticancer Drug Screen. Data for the mlh1 strain (AID 171);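 also: 0% = growth of vehicle-treated control cultures of the same strain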; conditions: S. cerevisiae mlh1 strain growth inhibition, active compounds read high
Outline: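 Steps: expose the defined-mutant yeast strain to compound; expose a parallel culture to vehicle; measure growth; express compound effect as inhibition relative to the vehicle culture.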

[14] = NCI Yeast Anticancer Drug Screen. Data for the sgs1 strain (AID 173);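 also: 0% = growth of vehicle-only control cultures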; conditions: S. cerevisiae sgs1 mutant, active compounds read high
Outline: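 Treat defined-mutant yeast with compound; measure growth; calculate inhibition relative to vehicle-treated cells.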

[15] = NCI Yeast Anticancer Drug Screen. Data for the mlh1 rad18 strain (AID 175); conditions: S. cerevisiae mlh1 rad18 strain growth inhibition, active compounds read high
Outline: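 Test agents were incubated with a yeast strain of defined genotype (DNA damage repair defect). Inhibition of growth was derived by comparison with vehicle-exposed cultures.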

[16] = NCI Yeast Anticancer Drug Screen. Data for the rad18 strain (AID 177); conditions: S. cerevisiae rad18 mutant growth inhibition, active compounds read high
Outline: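 A genetically defined yeast mutant impaired in DNA damage repair was treated with test compounds, then its growth was measured against cultures receiving vehicle alone.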

[17] = at 5.0 µM (retest, dose inferred, filed as 0.5)
[18] = at 50.0 µM (retest, dose inferred, filed as 5.0)

Measured: growth inhibition

N#CC(C#N)=NNc1ccc(S(=O)(=O)O)cc1
inactive: [1]; at 1.2 µM -6% | [1]; at 3.7 µM 3% | [1]; at 11.0 µM 4% | [1]; at 33.0 µM 14% | [1]; at 100.0 µM 4% | [2]; at 1.2 µM -19% | [2]; at 3.7 µM -18% | [2]; at 11.0 µM -19% | [2]; at 33.0 µM -14% | [2]; at 100.0 µM -3% | [3]; at 1.2 µM 2% | [3]; at 3.7 µM 2% | [3]; at 11.0 µM 19% | [3]; at 33.0 µM -4% | [3]; at 100.0 µM 9% | [4]; at 1.2 µM 3% | [4]; at 3.7 µM 1% | [4]; at 11.0 µM -3% | [4]; at 33.0 µM 7% | [4]; at 100.0 µM 9% | [5]; at 1.2 µM -20% | [5]; at 3.7 µM -27% | [5]; at 11.0 µM -25% | [5]; at 33.0 µM -26% | [5]; at 50.0 µM 19.3% | [5]; at 100.0 µM -9% | [6]; at 1.2 µM -20% | [6]; at 3.7 µM -22% | [6]; at 11.0 µM -29% | [6]; at 33.0 µM -24% | [6]; at 50.0 µM 17.7% | [6]; at 100.0 µM -28% | [7]; at 1.2 µM 11% | [7]; at 3.7 µM 13% | [7]; at 11.0 µM 3% | [7]; at 33.0 µM 2% | [7]; at 100.0 µM 23% | [8]; [17] -2% | [8]; [18] 32% | [8]; at 50.0 µM 22.8% | [9]; at 1.2 µM -17% | [9]; at 3.7 µM -12% | [9]; at 11.0 µM -11% | [9]; at 33.0 µM -19% | [9]; at 100.0 µM -24% | [10]; [17] 0% | [10]; [18] 23% | [10]; at 50.0 µM 17.9% | [11]; at 1.2 µM -30% | [11]; at 3.7 µM -29% | [11]; [17] 17% | [11]; at 11.0 µM -30% | [11]; at 33.0 µM -29% | [11]; [18] 28% | [11]; at 50.0 µM 24.1% | [11]; at 100.0 µM -26% | [12]; at 1.2 µM -15% | [12]; at 3.7 µM -18% | [12]; at 11.0 µM -6% | [12]; at 33.0 µM -17% | [12]; at 100.0 µM -7% | [13]; at 1.2 µM 3% | [13]; at 3.7 µM 5% | [13]; at 11.0 µM 5% | [13]; at 33.0 µM 11% | [13]; at 100.0 µM 41% | [14]; at 1.2 µM -8% | [14]; at 3.7 µM -9% | [14]; at 11.0 µM -7% | [14]; at 33.0 µM 10% | [14]; at 100.0 µM 11% | [15]; [17] 63% | [15]; at 50.0 µM 20.6% | [16]; at 1.2 µM 2% | [16]; at 3.7 µM -6% | [16]; at 11.0 µM 5% | [16]; at 33.0 µM 1% | [16]; at 100.0 µM 2%
active: [5]; [17] 85% | [5]; [18] 99% | [6]; [17] 93% | [6]; [18] 99% | [15]; [18] 100%

COC(=O)C1=C(C(=O)OC)C(C(=O)OC)C(C(=O)OC)C(C(=O)OC)(C(=O)OC)C(C(=O)OC)=C1C(=O)OC (stereo unspecified)
active: [5]; [18] 93% | [5]; at 50.0 µM 77.9% | [6]; [18] 94% | [7]; at 100.0 µM 73% | [8]; [17] 96% | [8]; [18] 99% | [8]; at 50.0 µM 80.1% | [10]; [17] 88% | [10]; [18] 97% | [11]; [17] 95% | [11]; [18] 99% | [15]; [18] 87%
inactive: [1]; at 1.2 µM -2% | [1]; at 3.7 µM -6% | [1]; at 11.0 µM 5% | [1]; at 33.0 µM 20% | [1]; at 100.0 µM 46% | [2]; at 1.2 µM -11% | [2]; at 3.7 µM -13% | [2]; at 11.0 µM -25% | [2]; at 33.0 µM 1% | [2]; at 100.0 µM 39% | [3]; at 1.2 µM -4% | [3]; at 3.7 µM -4% | [3]; at 11.0 µM -4% | [3]; at 33.0 µM 1% | [3]; at 100.0 µM 27% | [4]; at 1.2 µM -18% | [4]; at 3.7 µM -19% | [4]; at 11.0 µM -17% | [4]; at 33.0 µM 13% | [4]; at 100.0 µM 62% | [5]; at 1.2 µM -10% | [5]; at 3.7 µM -14% | [5]; [17] 25% | [5]; at 11.0 µM 7% | [5]; at 33.0 µM 25% | [5]; at 100.0 µM 62% | [6]; at 1.2 µM -13% | [6]; at 3.7 µM -14% | [6]; [17] 20% | [6]; at 11.0 µM 1% | [6]; at 33.0 µM 16% | [6]; at 50.0 µM 60.5% | [6]; at 100.0 µM 55% | [7]; at 1.2 µM -16% | [7]; at 3.7 µM -20% | [7]; at 11.0 µM -11% | [7]; at 33.0 µM 14% | [9]; at 1.2 µM -11% | [9]; at 3.7 µM -21% | [9]; at 11.0 µM -26% | [9]; at 33.0 µM -7% | [9]; at 100.0 µM -1% | [10]; at 50.0 µM 33% | [11]; at 1.2 µM -13% | [11]; at 3.7 µM -13% | [11]; at 11.0 µM -22% | [11]; at 33.0 µM 18% | [11]; at 50.0 µM 54.5% | [11]; at 100.0 µM 35% | [12]; at 1.2 µM -22% | [12]; at 3.7 µM -18% | [12]; at 11.0 µM -17% | [12]; at 33.0 µM 1% | [12]; at 100.0 µM 58% | [13]; at 1.2 µM -16% | [13]; at 3.7 µM -23% | [13]; at 11.0 µM -18% | [13]; at 33.0 µM -1% | [13]; at 100.0 µM 39% | [14]; at 1.2 µM -18% | [14]; at 3.7 µM -11% | [14]; at 11.0 µM -7% | [14]; at 33.0 µM 18% | [14]; at 100.0 µM 60% | [15]; [17] 26% | [15]; at 50.0 µM 67.4% | [16]; at 1.2 µM -20% | [16]; at 3.7 µM -21% | [16]; at 11.0 µM -5% | [16]; at 33.0 µM 17% | [16]; at 100.0 µM 51%
